These results are taken from ChEMBL document CHEMBL1961873, “Compounds: GSK PKIS; Assays: Nanosyn kinase panel” (2012).

Test [1] deals with Dual specificity protein kinase CLK3 (Homo sapiens) (UniProt P49761). The conditions noted are these: at 1 µM.
The target of test [2] is Dual specificity tyrosine-phosphorylation-regulated kinase 1A (Homo sapiens) (UniProt Q13627). The conditions noted are these: at 0.1 µM.
Test [3] has the same target. The note with it: at 1 µM.
Test [4] deals with Dual specificity tyrosine-phosphorylation-regulated kinase 1B (Homo sapiens) (UniProt Q9Y463). The conditions noted are these: at 0.1 µM.
Test [5] has the same target. The note with it: at 1 µM.
Test [6] has as its target T1, Dual specificity tyrosine-phosphorylation-regulated kinase 2 (Homo sapiens) (UniProt Q92630).
T1 sequence (whole entry): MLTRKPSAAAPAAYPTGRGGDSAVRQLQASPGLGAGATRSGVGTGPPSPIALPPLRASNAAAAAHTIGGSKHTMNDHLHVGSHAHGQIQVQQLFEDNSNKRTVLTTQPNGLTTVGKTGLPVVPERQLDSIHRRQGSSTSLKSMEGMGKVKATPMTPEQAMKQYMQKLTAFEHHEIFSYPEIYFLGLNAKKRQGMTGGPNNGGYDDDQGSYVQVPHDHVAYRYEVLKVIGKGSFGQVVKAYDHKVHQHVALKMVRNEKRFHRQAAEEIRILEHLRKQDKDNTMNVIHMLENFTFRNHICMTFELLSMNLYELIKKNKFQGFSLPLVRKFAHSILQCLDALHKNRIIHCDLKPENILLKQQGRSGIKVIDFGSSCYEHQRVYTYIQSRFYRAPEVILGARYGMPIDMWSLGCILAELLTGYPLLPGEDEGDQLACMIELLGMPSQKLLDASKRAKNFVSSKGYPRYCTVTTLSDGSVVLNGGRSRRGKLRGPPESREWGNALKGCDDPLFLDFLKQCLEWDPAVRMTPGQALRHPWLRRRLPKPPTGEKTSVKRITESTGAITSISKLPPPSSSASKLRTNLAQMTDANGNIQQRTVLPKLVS
The conditions noted are these: at 0.1 µM.

Test [7] has as its target T1, Dual specificity tyrosine-phosphorylation-regulated kinase 2 (Homo sapiens). The conditions noted are these: at 1 µM.
The target in test [8] is Glycogen synthase kinase-3 alpha (Homo sapiens) (UniProt P49840). The conditions noted are these: at 0.1 µM.
Test [9] has the same target. The conditions noted are these: at 1 µM.
Test [10] has as its target Glycogen synthase kinase-3 beta (Homo sapiens) (UniProt P49841). The conditions noted are these: at 0.1 µM.
For test [11] the target is unchanged. The conditions noted are these: at 1 µM.
Test [12] has as its target Homeodomain-interacting protein kinase 1 (Homo sapiens) (UniProt Q86Z02). The note with it: at 0.1 µM.
The target is the same in test [13]. The conditions noted are these: at 1 µM.
Test [14] deals with T2, Homeodomain-interacting protein kinase 4 (Homo sapiens) (UniProt Q8NE63).
T2 sequence (whole entry): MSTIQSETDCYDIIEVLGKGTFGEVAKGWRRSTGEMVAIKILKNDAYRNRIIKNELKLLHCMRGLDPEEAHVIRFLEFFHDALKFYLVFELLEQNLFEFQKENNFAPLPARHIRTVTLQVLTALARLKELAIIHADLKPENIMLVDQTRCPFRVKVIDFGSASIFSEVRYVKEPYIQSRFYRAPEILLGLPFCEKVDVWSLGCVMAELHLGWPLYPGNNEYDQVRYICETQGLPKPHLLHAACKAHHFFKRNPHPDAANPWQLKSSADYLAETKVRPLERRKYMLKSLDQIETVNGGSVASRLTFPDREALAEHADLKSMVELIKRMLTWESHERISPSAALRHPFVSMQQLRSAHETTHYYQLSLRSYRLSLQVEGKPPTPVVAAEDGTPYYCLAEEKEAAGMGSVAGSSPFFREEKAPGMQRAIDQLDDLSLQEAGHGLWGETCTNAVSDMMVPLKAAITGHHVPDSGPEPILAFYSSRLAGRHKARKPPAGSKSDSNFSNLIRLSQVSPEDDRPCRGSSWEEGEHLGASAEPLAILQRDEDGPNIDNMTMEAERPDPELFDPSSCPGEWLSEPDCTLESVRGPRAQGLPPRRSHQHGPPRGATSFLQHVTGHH
The note with it: at 0.1 µM.

Test [15] deals with T2, Homeodomain-interacting protein kinase 4 (Homo sapiens). The note with it: at 1 µM.
The target in test [16] is Mitogen-activated protein kinase 9 (Homo sapiens) (UniProt P45984). The note with it: at 0.1 µM.
For test [17] the target is unchanged. The note with it: at 1 µM.
Test [18] deals with Mitogen-activated protein kinase 1 (Homo sapiens) (UniProt P28482). The note with it: at 0.1 µM.
Test [19] shares this target. The note with it: at 1 µM.
The target of test [20] is Mitogen-activated protein kinase 3 (Homo sapiens) (UniProt P27361). The note with it: at 0.1 µM.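 Further: each value is a mean inhibition figure.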
Sequence of Mitogen-activated protein kinase 3 (Homo sapiens) (P27361 whole entry): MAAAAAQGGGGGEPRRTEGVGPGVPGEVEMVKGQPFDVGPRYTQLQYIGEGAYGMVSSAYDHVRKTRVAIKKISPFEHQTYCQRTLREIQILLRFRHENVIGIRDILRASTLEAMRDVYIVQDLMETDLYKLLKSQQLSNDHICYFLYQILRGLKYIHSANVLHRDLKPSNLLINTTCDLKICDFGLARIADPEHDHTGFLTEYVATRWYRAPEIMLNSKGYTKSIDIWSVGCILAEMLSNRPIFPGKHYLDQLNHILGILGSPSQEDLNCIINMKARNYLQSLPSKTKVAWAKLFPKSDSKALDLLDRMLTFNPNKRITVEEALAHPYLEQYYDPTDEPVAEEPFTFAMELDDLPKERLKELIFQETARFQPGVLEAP

Sequence of Dual specificity protein kinase CLK3 (Homo sapiens) (P49761 whole entry, looked up): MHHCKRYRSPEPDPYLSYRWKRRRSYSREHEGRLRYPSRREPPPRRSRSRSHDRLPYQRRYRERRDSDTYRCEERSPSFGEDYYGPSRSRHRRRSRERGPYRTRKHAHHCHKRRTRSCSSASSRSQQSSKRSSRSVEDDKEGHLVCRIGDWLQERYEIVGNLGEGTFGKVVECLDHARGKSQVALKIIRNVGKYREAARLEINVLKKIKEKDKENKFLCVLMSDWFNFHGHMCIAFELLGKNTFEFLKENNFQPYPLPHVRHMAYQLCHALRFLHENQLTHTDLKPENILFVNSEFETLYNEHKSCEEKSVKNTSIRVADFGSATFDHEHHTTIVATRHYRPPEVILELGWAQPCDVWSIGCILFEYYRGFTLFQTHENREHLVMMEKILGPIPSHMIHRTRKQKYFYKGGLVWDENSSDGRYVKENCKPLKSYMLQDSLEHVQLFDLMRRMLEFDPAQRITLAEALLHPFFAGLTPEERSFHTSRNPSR
Sequence of Mitogen-activated protein kinase 9 (Homo sapiens) (P45984 whole entry, looked up): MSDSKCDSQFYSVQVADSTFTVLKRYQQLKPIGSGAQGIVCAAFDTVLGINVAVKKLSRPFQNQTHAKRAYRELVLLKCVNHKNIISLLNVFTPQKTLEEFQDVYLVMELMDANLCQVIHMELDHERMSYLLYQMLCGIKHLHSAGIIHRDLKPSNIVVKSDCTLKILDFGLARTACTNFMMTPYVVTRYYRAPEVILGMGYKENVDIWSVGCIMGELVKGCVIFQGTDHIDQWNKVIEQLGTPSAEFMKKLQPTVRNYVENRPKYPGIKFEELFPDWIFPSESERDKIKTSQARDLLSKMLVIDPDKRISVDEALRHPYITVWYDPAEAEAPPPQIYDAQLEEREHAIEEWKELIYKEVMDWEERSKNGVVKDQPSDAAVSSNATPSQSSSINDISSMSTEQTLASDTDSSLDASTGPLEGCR
Sequence of Glycogen synthase kinase-3 alpha (Homo sapiens) (P49840 2-483 limits assumed): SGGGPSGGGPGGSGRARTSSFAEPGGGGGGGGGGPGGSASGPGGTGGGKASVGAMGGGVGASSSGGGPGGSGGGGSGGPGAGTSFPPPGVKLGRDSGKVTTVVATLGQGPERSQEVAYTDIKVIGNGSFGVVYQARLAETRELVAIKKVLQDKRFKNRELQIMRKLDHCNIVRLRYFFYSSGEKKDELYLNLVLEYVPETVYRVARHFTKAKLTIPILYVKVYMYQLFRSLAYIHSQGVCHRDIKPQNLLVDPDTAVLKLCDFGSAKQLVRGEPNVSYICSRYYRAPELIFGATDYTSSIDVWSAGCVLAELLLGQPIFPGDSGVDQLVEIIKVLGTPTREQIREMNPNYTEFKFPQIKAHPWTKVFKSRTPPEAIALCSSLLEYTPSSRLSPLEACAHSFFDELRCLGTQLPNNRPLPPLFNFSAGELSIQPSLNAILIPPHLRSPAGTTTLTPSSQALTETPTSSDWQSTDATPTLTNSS
Sequence of Homeodomain-interacting protein kinase 1 (Homo sapiens) (Q86Z02 whole entry, looked up): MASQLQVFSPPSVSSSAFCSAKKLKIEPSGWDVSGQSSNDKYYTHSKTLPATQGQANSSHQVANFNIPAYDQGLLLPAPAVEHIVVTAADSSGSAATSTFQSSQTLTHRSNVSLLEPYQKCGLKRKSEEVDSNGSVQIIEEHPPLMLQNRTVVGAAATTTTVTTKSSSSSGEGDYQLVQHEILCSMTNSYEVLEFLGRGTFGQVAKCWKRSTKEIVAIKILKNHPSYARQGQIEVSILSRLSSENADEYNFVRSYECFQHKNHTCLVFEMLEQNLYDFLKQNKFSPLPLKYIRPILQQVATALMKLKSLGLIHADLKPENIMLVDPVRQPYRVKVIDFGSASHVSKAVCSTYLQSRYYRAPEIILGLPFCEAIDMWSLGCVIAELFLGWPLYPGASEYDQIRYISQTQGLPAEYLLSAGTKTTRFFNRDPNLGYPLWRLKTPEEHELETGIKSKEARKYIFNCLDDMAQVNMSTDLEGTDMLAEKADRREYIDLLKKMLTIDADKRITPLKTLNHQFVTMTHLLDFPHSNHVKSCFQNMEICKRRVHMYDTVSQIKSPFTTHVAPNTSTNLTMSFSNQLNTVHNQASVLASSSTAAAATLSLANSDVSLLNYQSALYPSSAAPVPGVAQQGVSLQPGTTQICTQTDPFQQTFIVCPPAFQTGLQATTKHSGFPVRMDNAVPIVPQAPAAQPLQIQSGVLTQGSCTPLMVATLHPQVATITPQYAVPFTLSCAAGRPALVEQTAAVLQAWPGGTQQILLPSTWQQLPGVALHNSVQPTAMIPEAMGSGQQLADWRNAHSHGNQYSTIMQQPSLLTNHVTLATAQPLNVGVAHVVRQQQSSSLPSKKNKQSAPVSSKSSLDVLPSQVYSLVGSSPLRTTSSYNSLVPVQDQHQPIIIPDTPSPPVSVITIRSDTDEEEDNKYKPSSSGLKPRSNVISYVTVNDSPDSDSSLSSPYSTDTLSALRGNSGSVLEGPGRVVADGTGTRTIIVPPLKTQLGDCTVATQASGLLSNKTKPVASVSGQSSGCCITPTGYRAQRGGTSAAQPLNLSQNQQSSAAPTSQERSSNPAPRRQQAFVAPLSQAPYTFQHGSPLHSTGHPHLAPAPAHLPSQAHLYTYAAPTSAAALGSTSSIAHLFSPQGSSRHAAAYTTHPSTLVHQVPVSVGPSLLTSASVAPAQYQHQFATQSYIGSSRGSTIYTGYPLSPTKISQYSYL
Sequence of Dual specificity tyrosine-phosphorylation-regulated kinase 1B (Homo sapiens) (Q9Y463 whole entry, looked up): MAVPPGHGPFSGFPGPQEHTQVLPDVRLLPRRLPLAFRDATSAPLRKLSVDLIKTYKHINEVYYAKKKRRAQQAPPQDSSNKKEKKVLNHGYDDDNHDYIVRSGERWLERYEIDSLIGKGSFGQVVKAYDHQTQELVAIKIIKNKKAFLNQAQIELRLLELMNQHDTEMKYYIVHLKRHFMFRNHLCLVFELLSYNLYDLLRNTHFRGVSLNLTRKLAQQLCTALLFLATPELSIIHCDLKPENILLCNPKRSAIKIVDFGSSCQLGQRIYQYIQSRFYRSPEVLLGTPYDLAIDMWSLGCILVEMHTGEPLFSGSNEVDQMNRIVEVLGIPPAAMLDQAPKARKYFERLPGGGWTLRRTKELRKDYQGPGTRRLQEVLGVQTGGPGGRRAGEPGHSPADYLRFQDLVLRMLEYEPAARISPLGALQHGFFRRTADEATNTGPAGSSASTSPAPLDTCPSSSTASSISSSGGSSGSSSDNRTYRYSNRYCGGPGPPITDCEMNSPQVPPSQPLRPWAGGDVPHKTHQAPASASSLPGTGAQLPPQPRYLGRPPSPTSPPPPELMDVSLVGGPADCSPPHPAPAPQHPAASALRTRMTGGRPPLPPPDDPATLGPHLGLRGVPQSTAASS
Sequence of Mitogen-activated protein kinase 1 (Homo sapiens) (P28482 whole entry): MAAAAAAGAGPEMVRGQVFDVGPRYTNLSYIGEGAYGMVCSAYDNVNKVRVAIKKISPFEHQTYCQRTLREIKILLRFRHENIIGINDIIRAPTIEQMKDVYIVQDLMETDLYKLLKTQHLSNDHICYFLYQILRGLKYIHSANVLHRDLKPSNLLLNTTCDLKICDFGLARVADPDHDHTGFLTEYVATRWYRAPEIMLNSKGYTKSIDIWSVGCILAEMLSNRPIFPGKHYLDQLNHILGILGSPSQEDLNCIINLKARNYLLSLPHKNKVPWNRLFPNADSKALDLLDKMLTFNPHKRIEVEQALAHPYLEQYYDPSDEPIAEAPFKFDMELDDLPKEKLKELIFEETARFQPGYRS
Sequence of Glycogen synthase kinase-3 beta (Homo sapiens) (P49841 whole entry, looked up): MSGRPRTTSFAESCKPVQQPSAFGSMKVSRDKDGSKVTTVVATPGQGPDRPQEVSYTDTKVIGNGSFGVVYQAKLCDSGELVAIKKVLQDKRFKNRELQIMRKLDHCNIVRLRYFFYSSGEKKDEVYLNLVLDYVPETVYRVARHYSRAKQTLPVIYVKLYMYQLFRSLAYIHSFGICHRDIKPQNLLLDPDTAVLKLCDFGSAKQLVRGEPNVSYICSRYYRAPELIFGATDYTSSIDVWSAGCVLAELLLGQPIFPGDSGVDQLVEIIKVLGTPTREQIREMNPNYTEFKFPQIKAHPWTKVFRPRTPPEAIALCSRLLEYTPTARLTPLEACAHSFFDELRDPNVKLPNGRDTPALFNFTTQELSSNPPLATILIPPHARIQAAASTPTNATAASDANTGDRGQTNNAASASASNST

In general, inhibition refers to the drop in the measured response relative to a control, in per cent. With `CCS(=O)(=O)c1ccc(OC)c(Nc2ncc(-c3cccc(OC)c3)o2)c1`, the inhibition is 13.2% in test [1]; 8.22% in test [2]; 41.4% in [3]; 6.86% in test [4]; 37.7% in [5]; 3.86% in test [6]. Moreover, the inhibition in [7] worked out at 18.4%; in test [8], 1.96%; in [9] it was 9.4%; in test [10], 2.23%; in [11], 11.2%; in [12] it was 7.9%. Besides, the inhibition in test [13] was determined as 48.3%; in [14], 19.5%; in test [15], 65.7%; in test [16], 3.19%; in [17], 6.62%; in test [18], 1.59%. Besides, the inhibition in test [19] is 1.18%; in test [20] it was -0.18%.
Take `COc1cc(Nc2nccc(-c3cnn4ncccc34)n2)cc(OC)c1`: the inhibition in [1] is 77.3%; in [2] it was 85%; in test [3], 91.2%; in test [4], 87.4%; in test [5], 92.4%; in [6], 5.46%. Also, the inhibition is 30.2% in test [7]; 49.7% in test [8]; 86.8% in test [9]; 60.2% in test [10]; 89.9% in test [11]; 86.8% in [12]. Moreover, the inhibition stood at 93.7% in [13]; 30.6% in test [14]; 76.3% in test [15]; 10.4% in test [16]; 48.1% in test [17]; 2.31% in [18]. Besides, the inhibition in test [19] came out at 19.7%; in [20] it was 2.46%.
As for `NS(=O)(=O)c1ccc(Nc2cc(-c3cccc(O)c3)n[nH]2)cc1`, the inhibition in [1] came out at 2.62%; in test [2], 3.45%; in test [3], 7.37%; in [4] it was 0.5%; in test [5], 2.4%; in [6] it was 3.82%. Besides, the inhibition in [7] was 4.65%; in test [8] it was 2.99%; in test [9], 6.38%; in test [10], 2.02%; in test [11] it was 5.21%; in [12] it was -1.93%. Also, the inhibition in [13] is 2.36%; in test [14], 0.59%; in test [15], 3.33%; in [16], 5.37%; in test [17] it was 6.35%; in [18] it was 5.89%. The inhibition in [19] was 4.96%; in [20] it was 4.41%.
For `c1ccc(Nc2ncc(-c3ccccc3)o2)cc1`, the inhibition in test [1] is 1.62%; in test [2] it was 3.02%; in test [3], 2.66%; in test [4], -0.02%; in [5], 1.13%; in test [6], 4.52%. The inhibition was 5.66% in [7]; 4.96% in test [8]; 15.8% in test [9]; 5.53% in [10]; 13.3% in test [11]; -2.56% in test [12]. Also, the inhibition in [13] worked out at 3.15%; in test [14], 1.19%; in [15], 6.31%; in test [16], 6.78%; in test [17] it was 12.9%; in test [18], 6.94%. In addition, the results for the inhibition in test [19] and in [20] were 7.41% and 6.5%, respectively.
With `CN(C)CCCn1c(-c2nonc2N)nc2cnccc21`, the inhibition in [1] was 1.96%; in test [2], 3.5%; in [3], 8.9%; in [4] it was 0.77%; in test [5] it was 4.52%; in test [6], 2.75%. Further, the inhibition stood at 3.79% in [7]; 2.45% in [8]; 15.1% in test [9]; 2.77% in test [10]; 12.3% in test [11]; 1.03% in test [12]. Moreover, the inhibition is -0.49% in test [13]; 0.39% in [14]; 0.4% in [15]; 5.36% in test [16]; 4.57% in test [17]; 2.21% in test [18]. Besides, the inhibition in test [19] stood at 4.9%; in [20], 2.32%.
As to `O=S(=O)(CCOCc1ccc(-c2ccc3ncnc(Nc4ccc(OCc5cccc(F)c5)c(Cl)c4)c3c2)o1)c1ccccc1`, the inhibition in [1] was 0.14%; in test [2], 1.15%; in [3], 1.59%; in [4], -0.1%; in [5] it was 2.9%; in test [6] it was 0.96%. The inhibition in [7] was 2.34%; in test [8], 2.99%; in test [9], 5.63%; in [10] it was 2.14%; in [11], 5.91%; in test [12], -2.8%. The inhibition in test [13] is 2.64%; in [14] it was 2.22%; in [15] it was 5.69%; in [16], 0.13%; in test [17], 0.74%; in test [18], 2.68%. The inhibition in test [19] stood at 3.54%; in [20], 3.68%.
As for `NC(=O)c1cccc(Nc2nccc(Nc3cccc(F)c3)n2)c1`, the inhibition is 2.19% in test [1]; 0.47% in test [2]; 0.26% in test [3]; 0.64% in [4]; -0.2% in test [5]; 1.36% in test [6]. Besides, the inhibition is 1.82% in [7]; 3.82% in [8]; 21% in [9]; 2.25% in test [10]; 15.8% in test [11]; -3.17% in test [12]. The inhibition in [13] is 5.3%; in test [14] it was 0.35%; in test [15] it was 8.46%; in [16], 0.09%; in test [17], 8.39%; in test [18], 0.99%. The inhibition in test [19] is 2.19%; in [20] it was -0.06%.
